Measured values reported in the supplement of paper PMC7411054.
Structures can show the parent of a compound that is named as a salt.

test system: WPMY1-TUBA1B-RELA; assay: phenotypically active (imaging signature differs from DMSO and reproducible) at any of 0.3-9 uM (binary (1 = active, 0 = inactive)); higher = active; settings: treatment time: 24 h
Method in brief: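 Fifteen reporter lines derived from A549, HepG2 and WPMY1 cells by gene editing, carrying BFP for segmentation plus GFP and RFP/FusionRed markers, were exposed to 0.3, 1, 3 or 9 µM for 24 h in four wells each and imaged live. Live-cell features from each well were normalised to solvent control wells. A well set counted as deviating when ≥3 of 4 wells lay beyond the 95th percentile of control Euclidean distances, and as reproducible when the median replicate Pearson correlation exceeded the 95th percentile of non-replicates. Phenotypic activity was assigned only when both criteria were met.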

Phenotypically active, active:
Nc1nc(Cl)nc2c1ncn2[C@@H]1O[C@H](CO)[C@@H](O)[C@@H]1F [clofarabine] 1
Cc1nc(Nc2ncc(C(=O)Nc3c(C)cccc3Cl)s2)cc(N2CCN(CCO)CC2)n1 [dasatinib] 1
O=C(NCc1cccc(O)c1)Nc1nc(-c2ccncc2)cs1 [RKI 1447 dihydrochloride] 1
CC(C)n1nc(-c2cc3cc(O)ccc3[nH]2)c2c(N)ncnc21 1
COc1ccc(-c2ccc3ncc4c(c3c2)n(-c2ccc(N3CCNCC3)c(C(F)(F)F)c2)c(=O)n4C)cn1 1
CC(C)(C)c1cnc(CSc2cnc(NC(=O)C3CCNCC3)s2)o1 1
O=C(O)c1ccc(Nc2ncc3c(n2)-c2ccc(Cl)cc2C(c2c(F)cccc2F)=NC3)cc1 1
COc1ccc(S(=O)(=O)N(C(C)=O)c2ccccc2/C=C/c2cc[n+]([O-])cc2)cc1 1
CC(C)(C)Nc1nc(Nc2ccc(C(N)=O)cc2)cc(N)c1C#N 1
Nc1cccc(-c2cc3c(Oc4cccc(O)c4)ncnc3[nH]2)c1 1
c1ccc2c(c1)Cc1c(Nc3ccc4c(c3)OCCO4)n[nH]c1-2 1
Cc1c(NC(=O)OC[C@@H]2COCCN2)cn2ncnc(Nc3ccc4c(cnn4Cc4cccc(F)c4)c3)c12 1
CCC(=O)N1CCN(c2ccc(-n3c(=O)ccc4cnc5ccc(-c6cnc7ccccc7c6)cc5c43)cc2C(F)(F)F)CC1 [Torin 1] 1
COc1c(Nc2cc(C)[nH]n2)nc(Sc2ccc(S(=O)(=O)Cc3cccc([N+](=O)[O-])c3F)cc2F)nc1N1CCOCC1 [Centrinone] 1
COc1cc2c(NC3CCN(C(C)C)CC3)nc(N3CCC(F)(F)CC3)nc2cc1OCCCN1CCCC1 1
CC(=O)c1c(C)c2cnc(Nc3ccc(N4CCNCC4)cn3)nc2n(C2CCCC2)c1=O 1
CN1c2ccccc2C(=O)N2CCc3c([nH]c4ccccc34)[C@H]21 [Evodiamine] 1
CO[C@H]1C=CC=C(C)C(=O)NC2=CC(=O)C(NCCN(C)C)=C(C[C@@H](C)C[C@H](OC)[C@H](O)[C@@H](C)C=C(C)[C@@H]1OC(N)=O)C2=O [17-DMAG hydrochloride] 1
Cc1noc(C)c1-c1cc(O)cc(C(O)c2ccccc2)c1 (stereo not drawn) 1
O=C(Nc1ccc(-c2ccnc(Nc3ccc(N4CCOCC4)cc3)n2)cc1)[C@@H]1CCCN1 1
NC1(C(=O)N[C@@H](CCO)c2ccc(Cl)cc2)CCN(c2ncnc3[nH]ccc23)CC1 1
NC(=O)Nc1cc(-c2cccc(F)c2)sc1C(=O)N[C@H]1CCCNC1 [AZD 7762 hydrochloride] 1
COc1cc2nc(-c3cc(F)ccc3O)nc(N[C@@H]3CNC[C@H]3C(C)(C)O)c2cc1OC 1
Cc1c[nH]c2nccc(Oc3c(F)cc(Nc4cc(Cl)nc(N)n4)cc3F)c12 1
C[C@H]1[C@H]2CC[C@H]3[C@@H]4CC=C5C[C@@H](N(C)C)CC[C@]5(C)[C@H]4CC[C@]23CN1C [Conessine] 1
CON(C)C(=O)N1N=C(c2cc(F)ccc2F)S[C@@]1(CCCN)c1ccccc1 [ARRY 520 trifluoroacetate] 1
CC[C@H](CO)Nc1nc(NCc2ccc(-c3ccccn3)cc2)c2ncn(C(C)C)c2n1 1
Oc1cccc(-c2nc(N3CCOCC3)c3oc4ncccc4c3n2)c1 [PI 103 hydrochloride] 1
COc1cc(/C=C/c2ccc(OC)cc2OC)cc(OC)c1 1
COc1cc2c(cc1-c1c(C)noc1C)ncc1[nH]c(=O)n([C@H](C)c3ccccn3)c12 [I-BET 151 dihydrochloride] 1
COc1cccc(-c2cc(F)ccc2[C@H]2Cc3nc(N)nc(C)c3C(=O)N2)n1 1
COc1cc(C(=O)NC2CCN(C)CC2)c(F)cc1Nc1ncc2c(n1)N(C1CCCC1)CC(F)(F)C(=O)N2C [TAK 960 hydrochloride] 1
CC[C@]1(O)C[C@@H]2CN(CCc3c([nH]c4ccccc34)[C@@](C(=O)OC)(c3cc4c(cc3OC)N(C=O)[C@H]3[C@@](O)(C(=O)OC)[C@H](OC(C)=O)[C@]5(CC)C=CCN6CC[C@]43[C@@H]65)C2)C1 [vincristine] 1
